# In PubChem BioAssay (EPA / NIEHS):
# Several values for one entry are separate records, joined by “and”; a condition that tells them apart may be missing. Identical values can stand only once. Records with an inconclusive call do not appear. Some compounds were tested as several samples or in several runs, with calls that do not always agree. Activity calls are given as the source filed them. Rule for the calls: active = hit-call score of the fitted dose curve at least 0.9, where 1 is the maximum; inconclusive = response in the unintended direction; inactive = score below 0.9.
# Biological target: Cellular tumor antigen p53 (Homo sapiens) (UniProt P04637)
# Assay: TOX21_p53_BLA_p3_ratio: Tox21 HCT-116 p53 Agonism Beta-lactamase Assay, Ratio, Phase 3 (AID 2283596)
# Text: TOX21_p53_BLA_p3 is a cell-based, single-readout assay that uses HCT116, a human intestinal cell line, […] in a 1536-well plate.TOX21_p53_BLA_p3_ratio is an assay readout measuring reporter gene via receptor activity and designed using inducible reporter (beta lactamase induction) detected with GAL4 b-lactamase reporter gene. The signal is derived from the ratio of cleaved (ch2) to uncleaved (ch1) reporter gene substrate used as the measure of target activity.Data from the assay component TOX21_p53_BLA_p3_ratio was analyzed into 1 assay endpoint. This assay endpoint, TOX21_p53_BLA_p3_ratio, was analyzed in the positive analysis fitting direction relative to DMSO as the negative control and baseline of activity. Using a type of inducible reporter, gain-of-signal activity can be used to understand changes in the reporter gene as they relate to the gene TP53. Furthermore, this assay endpoint can be referred to as a primary readout, because this assay has produced multiple assay endpoints where this ratio serves a reporter gene function to understand target activity. To generalize the intended target to other relatable targets, this assay endpoint is annotated to the DNA binding intended target family, where the subfamily is tumor suppressor.
# Thawing Method: Place 14 mL of pre-warmed thaw medium into a 15 mL of conical tub. Remove the vial of cells to be thawed from liquid nitrogen and thaw rapidly by placing at 37C in a water bath with gentle agitation for 1-2 minutes. Decontaminate the vial by wiping with 70% ethanol before opening in a biological safety cabinet. Transfer the vial contents drop-wise into 14 mL of thaw medium in a sterile 15-mL conical tub. Centrifuge cells at 900 rpm for 4 minutes and resuspend in thaw medium. Transfer contents to the T75 tissue culture flask containing Thaw Medium and place flask in a humidified 37C/5% CO2 incubator. Switch to growth medium at first passage.Propagation Method: Aspirate medium, rinse once in DPBS, add 0.25% Trypsin/EDTA and swirl to coat the cell evenly. Add an equal volume of Growth Medium to inactivate Trypsin after 2-3 minutes incubation at 37C. Centrifuge cells at 900 rpm for 4 minutes and resuspend in growth medium. Cell should be passage or fed at least twice a week.Assay Protocol: Harvest cells from culture in growth medium and resuspend in assay medium. 2.2 Dispense 4000 cells/5 uL/well into 1536-well black/clear bottom plates using a Multidrop dispenser. After the cells were incubated at 37C for 5 hours, 23 nL of compounds dissolved in DMSO were transferred to the assay plate by a PinTool resulting in a 217-fold dilution. Incubate the plates for 16 hours at 37C, 5% CO2. Add 1 uL of 6X LiveBLAzer FRET B/G (CCF4-AM) Substrate Mixture to each well using a BioRAPTR dispenser and incubate the plates at room temperature for 2 hours. Measure fluorescence intensity at 460 and 530 nm emission and 405 nm excitation by an Envision detector. Data is expressed as the ratio of 460nm/530nm emissions. Add 4 uL of Cell-titer Glo to each well using BioRAPTR and incubate the plates at room temperature for 2 hours. Measure fluorescence intensity by a VewLux plate reader.
# Chain of Cellular tumor antigen p53 (Homo sapiens) (P04637 whole entry, looked up): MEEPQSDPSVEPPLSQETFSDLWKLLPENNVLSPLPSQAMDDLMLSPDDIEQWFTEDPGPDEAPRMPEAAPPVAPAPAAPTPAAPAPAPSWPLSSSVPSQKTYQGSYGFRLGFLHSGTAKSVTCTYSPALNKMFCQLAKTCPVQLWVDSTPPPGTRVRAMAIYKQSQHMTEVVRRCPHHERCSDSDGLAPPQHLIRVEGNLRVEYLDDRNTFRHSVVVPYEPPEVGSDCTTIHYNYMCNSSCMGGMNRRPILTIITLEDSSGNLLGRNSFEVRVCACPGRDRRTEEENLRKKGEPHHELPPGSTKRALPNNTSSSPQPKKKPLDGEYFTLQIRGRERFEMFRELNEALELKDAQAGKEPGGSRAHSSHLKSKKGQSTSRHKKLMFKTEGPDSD
SMILES,AC50,outcome
CCCCCCCCCCCCCCC(Br)C(=O)O (stereo not given),75.3 µM (active),–
CC(O)(CS(=O)(=O)c1ccc(F)cc1)C(=O)Nc1ccc(C#N)c(C(F)(F)F)c1 (stereo not given),–,inactive
CCOC(=O)C(SP(=S)(OC)OC)c1ccccc1 (stereo not given),–,inactive
O=C(NC(=O)c1c(F)cccc1F)Nc1cc(Cl)c(F)c(Cl)c1F,–,inactive
O=c1oc2ccccc2c(O)c1C(CC(O)c1ccc(-c2ccc(Br)cc2)cc1)c1ccccc1 (stereo not given),43.4 µM (active) and 22.3 µM (active),–
O=C(O)COc1ccc(Cl)cc1,–,inactive
COCCl,–,inactive
CC(C)=CC1C(C(=O)OCc2cccc(Oc3ccccc3)c2)C1(C)C (stereo not given),–,inactive
CCC[N+](CCC)(CCC)CCC,–,inactive
COP(=S)(OC)Oc1cc(Cl)c(I)cc1Cl,75.1 µM (active),–
C[C@H]1C(=O)O[C@@H]2CCN3CC=C(COC(=O)[C@](C)(O)[C@]1(C)O)[C@H]23,–,inactive
O=C(CCl)Nc1ccccc1,–,inactive
O=C(Cl)OCCOCCOC(=O)Cl,–,inactive
CC(C)[C@H](C(=O)OC(C#N)c1cccc(Oc2ccccc2)c1)c1ccc(OC(F)F)cc1 (stereo not given in full),–,inactive
CCOP(=S)(OCC)OP(=S)(OCC)OCC,–,inactive
CCOP(=O)(OCC)OC(=CCl)c1ccc(Cl)cc1Cl,–,inactive
CCOc1ccc(N)cc1,–,inactive
O=NN1CCCCCC1,–,inactive
O=NN1CCCCCCC1,–,inactive
Cl[C@H]1OCCO[C@@H]1Cl,–,inactive

SMILES,AC50,outcome
O=C=Nc1ccc(Cl)cc1,–,inactive
CCOC(=O)CC(=O)CCl,77.9 µM (active),–
C=CC(=O)[O][Sn]([CH2]CCC)([CH2]CCC)[CH2]CCC,13.6 µM (active),–
c1ccc2c(c1)Oc1ccccc1O2,86.4 µM (active),inactive
O=S(=O)(c1ccc(Cl)cc1)c1cc(Cl)c(Cl)cc1Cl,–,inactive
CC1(C)[C@H](/C=C2\CCSC2=O)[C@@H]1C(=O)OCc1coc(Cc2ccccc2)c1,–,inactive
Cc1cccc(C)c1NC(=O)CN1CCCC1=O,–,inactive
CCC[CH2][Sn]([Cl])([Cl])[CH2]CCC,19.6 µM (active) and 20.1 µM (active),–
O=C(NC(=O)c1c(F)cccc1F)Nc1cc(Cl)c(OC(F)(F)C(F)C(F)(F)F)cc1Cl (stereo not given),–,inactive
O=c1[nH]c2ccccc2n1C1CCN(CCCC(c2ccc(F)cc2)c2ccc(F)cc2)CC1,83.6 µM (active) and 43.4 µM (active),–
CCCCCCCCCCCCCl,–,inactive
N#CCCC(Br)(C#N)CBr (stereo not given),70.8 µM (active),–
CN(N=O)C(N)=O,–,inactive
Cc1cc(-c2cc(C)c(N)c(C)c2)cc(C)c1N,–,inactive
Nc1ccc(-c2ccccc2)cc1,–,inactive
CC(C)CP(=S)(S)CC(C)C,–,inactive
O=[N+]([O-])c1cccc2ccccc12,–,inactive
C=CC(=O)NC(C)(C)CC(C)=O,–,inactive
CC(C)(C)c1cc([N+](=O)[O-])cc(C(C)(C)C)c1O,4.47 µM (active),–
